We go through 8 molecules from PubChem BioAssay.

Experiment [1] is described as follows: A549 cell viability effects, profiling panel, calcein-AM fluorescence, 48 h, basal (AID 1162). Further: test concentration not given here. Particulars: higher = more signal.
The nature of experiment [2]: adipocyte viability effects, profiling panel, cell-based, 3T3-L1 adipocytes, calcein-AM fluorescence, 48 h, basal (AID 1163). Further: test concentration not given here. The following applies: 3T3-L1 adipocytes viability, higher = more signal.
Experiment [3] is described as follows: HepG2 cell viability effects, profiling panel, calcein-AM fluorescence, 48 h, basal (AID 1164). Further: test concentration not given here. Particulars: higher = more signal.
The nature of experiment [4]: MM1S cell viability effects, profiling panel, calcein-AM fluorescence, 48 h, basal (AID 1165).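 Further: viability of MM1S multiple myeloma cells under basal unstimulated conditions; test concentration not given here.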 The following applies: higher = more signal.
Experiment [5] can be described thus: basal RPMI8226 viability, no added stimulus, profiling panel, cell-based, calcein-AM fluorescence, 48 h, PK04 Diversity Set (AID 1166).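 Further: cells grown under basal conditions without added stimulus; test concentration not given here.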 The following applies: RPMI8226 myeloma viability, higher = more signal.
A short description of experiment [6]: basal HepG2 mitochondrial membrane potential changes, profiling panel, cell-based, JC-1 fluorescence, 24 h, 100 nL compound (AID 1167). Further: test concentration not given here. The following applies: higher = more signal.
A short description of experiment [7]: basal 3T3-L1 adipocyte mitochondrial potential changes, profiling panel, cell-based, JC-1 fluorescence, 3T3-L1 adipocytes, 24 h, 100 nL compound (AID 1168). Further: test concentration not given here. The following applies: JC-1 mitochondrial fluorescence, higher = more signal, called active from +8 up or from −8 down.
Experiment [8] in a line: basal RPMI8226 mitochondrial membrane potential changes, profiling panel, cell-based, JC-1 fluorescence, 24 h, 100 nL compound (AID 1169). Further: test concentration not given here. The following applies: RPMI8226 myeloma, JC-1 mitochondrial potential fluorescence, higher = more signal.
Experiment [9] can be described thus: basal MM1S mitochondrial membrane potential changes, profiling panel, cell-based, JC-1 fluorescence, 24 h, 100 nL compound (AID 1170). Further: test concentration not given here. The following applies: higher = more signal.
A short description of experiment [10]: A549 lung cancer cell viability effects, profiling panel, resazurin fluorescence, 24 h, PK04 Diversity Set (AID 1171). Further: test concentration not given here. The following applies: higher = more signal, called active from +8 up or from −8 down.
A short description of experiment [11]: HepG2 liver cancer cell viability effects, profiling panel, resazurin fluorescence, 24 h, PK04 Diversity Set (AID 1172). Further: test concentration not given here. The following applies: higher = more signal. A general note: Resazurin is reduced to fluorescent resorufin, in cell work by metabolically active cells.
Experiment [12] can be described thus: basal S. cerevisiae growth modulation, no modifier, primary screen, OD600, strain BY4716, 24 h, basal condition (AID 1173). The following applies: OD600, 24 h, higher = more signal, called active from +8 up or from −8 down.
The nature of experiment [13]: MM1S myeloma cell viability, profiling panel, resazurin fluorescence, basal, 24 h, PK04 Diversity Set (AID 1174).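 Further: MM1S multiple myeloma cell line; test concentration not given here.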 Particulars: higher = more signal, called active from +8 up or from −8 down.
Experiment [14] addresses Dihydroorotate dehydrogenase (quinone), mitochondrial (Plasmodium falciparum (isolate 3D7)) (UniProt Q08210). Briefly: PfDHODH enzyme inhibitors, primary screen, biochemical, C-terminal His tag, absorbance 600 nm (AID 1175).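 Further: recombinant parasite enzyme with a five histidine tag at its C terminus; test concentration not given here.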 The following applies: DCIP absorbance 600 nm, higher = more signal, called active from +8 up or from −8 down.
A short description of experiment [15]: P. aeruginosa biofilm formation inhibitors, primary screen, strain PAO1, LB-PBS medium, absorbance 600 nm (AID 1176). Further: test concentration not given here. Particulars: P. aeruginosa PAO1 growth/biofilm, A600, 12 h; higher = more signal.
Experiment [16] is described as follows: S. cerevisiae RM11-1a growth modifiers, primary screen, strain RM11-1a, OD600, basal, 24 h (AID 1177).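 Further: cultures grown under basal conditions with no added stressor; test concentration not given here.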 Particulars: OD600, 24 h, higher = more signal, called active from +8 up or from −8 down.
Experiment [17] in a line: E. coli acrAB mutant growth effects, primary screen, E. coli filamentation inducers, strain DRC39, OD650, 24 h (AID 1178).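 Further: growth measured as culture turbidity by optical density at 650 nm; test concentration not given here.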 Particulars: higher = more signal, called active from +8 up or from −8 down.
A short description of experiment [18]: E. coli acrAB mutant growth effects, primary screen, E. coli filamentation inducers, strain DRC39, OD650, 48 h (AID 1179).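 Further: screen aims at cell division blockers that make cells filament.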 Particulars: E. coli DRC39 delta-acrAB growth, higher = more signal, called active from +8 up or from −8 down.
Experiment [19] in a line: RPMI8226 myeloma cell viability, profiling panel, resazurin fluorescence, basal, 24 h, PK04 Diversity Set (AID 1180).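 Further: RPMI8826 multiple myeloma cell line at 5000 cells per well; test concentration not given here.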 The following applies: higher = more signal.
Experiment [20] has as its target E3 ubiquitin-protein ligase XIAP (Homo sapiens) (UniProt P98170). Briefly: XIAP binders, primary screen, biophysical, small-molecule microarray, fluorescence 635 nm (AID 1181).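 Further: score merges 667 nm emission and signal to noise over triplicate slides.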 The following applies: small-molecule microarray binding, higher = more signal.

Calls of active or inactive are those of the source. Unless noted, how the calls were made is not given here.

Dihydroorotate dehydrogenase (quinone), mitochondrial (Plasmodium falciparum (isolate 3D7)), sequence (Q08210 whole entry, looked up): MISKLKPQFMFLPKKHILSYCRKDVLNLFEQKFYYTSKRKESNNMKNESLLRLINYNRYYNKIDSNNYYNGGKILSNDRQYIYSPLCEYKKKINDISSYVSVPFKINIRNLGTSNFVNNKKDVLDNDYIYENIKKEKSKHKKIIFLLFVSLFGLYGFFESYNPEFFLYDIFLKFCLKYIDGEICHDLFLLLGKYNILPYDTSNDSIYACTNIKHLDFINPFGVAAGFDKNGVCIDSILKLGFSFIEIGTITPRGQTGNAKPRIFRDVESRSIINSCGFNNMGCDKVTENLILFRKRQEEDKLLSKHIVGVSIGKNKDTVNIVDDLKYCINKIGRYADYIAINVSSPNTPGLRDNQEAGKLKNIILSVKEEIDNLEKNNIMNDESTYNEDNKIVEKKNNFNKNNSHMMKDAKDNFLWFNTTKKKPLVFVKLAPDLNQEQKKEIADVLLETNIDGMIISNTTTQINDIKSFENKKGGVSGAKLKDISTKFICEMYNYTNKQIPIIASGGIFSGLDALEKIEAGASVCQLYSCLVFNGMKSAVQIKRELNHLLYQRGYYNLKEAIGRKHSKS
E3 ubiquitin-protein ligase XIAP (Homo sapiens), sequence (P98170 whole entry, looked up): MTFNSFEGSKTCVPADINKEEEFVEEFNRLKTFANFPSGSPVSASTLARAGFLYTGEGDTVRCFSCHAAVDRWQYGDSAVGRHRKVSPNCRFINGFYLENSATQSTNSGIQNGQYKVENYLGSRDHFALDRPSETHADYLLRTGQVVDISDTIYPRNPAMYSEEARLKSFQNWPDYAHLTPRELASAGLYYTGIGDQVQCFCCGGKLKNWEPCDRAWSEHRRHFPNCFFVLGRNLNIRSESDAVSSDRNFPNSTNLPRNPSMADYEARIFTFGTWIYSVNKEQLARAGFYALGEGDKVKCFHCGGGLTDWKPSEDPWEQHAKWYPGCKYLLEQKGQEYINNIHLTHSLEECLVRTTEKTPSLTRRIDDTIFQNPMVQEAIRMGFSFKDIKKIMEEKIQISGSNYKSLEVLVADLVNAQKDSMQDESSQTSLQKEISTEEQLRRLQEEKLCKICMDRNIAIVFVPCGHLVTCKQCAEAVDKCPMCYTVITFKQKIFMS

On to `C=CCC(OC(C)=O)[C@@H]1[C@@H](N(Cc2ccc(-c3ccccc3)cc2)C(=O)c2cccc3ccccc23)c2cc(OCCCO)ccc2N1C(=O)c1ccc(-c2ccccc2)cc1` (stereo not given in full), for which the z-score in experiment [1] is 0.143; in experiment [2], 0.286; in experiment [3], 0.391; in experiment [4], 0.139; in [5], -0.094; in experiment [6], 3.13. For the same molecule, the z-score in experiment [7] was 0.266 (inactive); in experiment [8], -0.745; in experiment [9] it was -0.00624; in experiment [10] it was 0.126 (inactive); in experiment [11], -0.398; in experiment [12], -0.467 (inactive). Moreover, the z-score in [13] is 0.395 (inactive); in [15] it was -0.0391 (inactive); in experiment [16] it was -0.768 (inactive); in [17], 1.59 (inactive); in [18], 0.734 (inactive); in experiment [19], 0.234. Also, the composite z-score in experiment [14] is -0.0355 (inactive); in [20], -0.411.
`N#Cc1ccc(NN2C(C(O)C(c3ccccc3)c3ccccc3)C=CC3C(=O)N(c4ccccc4)C(=O)C32)cc1` (stereo not given): the z-score is 0.825 in experiment [1]; -1.53 in experiment [2]; 0.361 in [3]; 0.0017 in experiment [4]; 0.103 in experiment [5]; 0.913 in [6]. In addition, the z-score in experiment [7] is -0.435 (inactive); in experiment [8], -0.812; in experiment [9], -0.379; in experiment [10] it was -0.386 (inactive); in experiment [11], -0.554; in experiment [12], 0.551 (inactive). For the same molecule, the z-score was -1.17 (inactive) in experiment [13]; 0.35 (inactive) in [15]; 0.826 (inactive) in experiment [16]; -0.135 (inactive) in experiment [17]; 0.832 (inactive) in [18]; 0.0951 in experiment [19]. Also, the values for the composite z-score in experiment [14] and in experiment [20] were 0.0998 (inactive) and 0.0849, respectively.
Consider `O=C(c1ccccc1)N1C(=O)[C@]2(COC(c3ccc(OCCCO)cc3)=N2)Cc2ccccc21`, for which the z-score in experiment [1] is -0.525; in [2], 0.6; in [3], -0.92; in [4] it was -1.72; in experiment [5], -3.77; in experiment [6] it was -1.23. Moreover, the z-score is -0.03 (inactive) in experiment [7]; -1.26 in experiment [8]; -1.49 in [9]; -0.272 (inactive) in [10]; 0.0993 in experiment [11]; -1.67 (inactive) in experiment [12]. Moreover, the z-score in [13] was -1.96 (inactive); in experiment [15] it was 0.95 (inactive); in experiment [16] it was 0.349 (inactive); in [17], 0.107 (inactive); in experiment [18], -0.26 (inactive); in experiment [19], -1.24. Moreover, the results for the composite z-score in [14] and in experiment [20] were 0.201 (inactive) and 0.0479, respectively.
Consider `CCc1cccc(NC(=O)O[C@H]2[C@H](OC(=O)Nc3ccccc3-c3ccccc3)[C@@H](OC(=O)Nc3ccccc3-c3ccccc3)[C@@H](OC)O[C@@H]2CO)c1`, for which the z-score in experiment [1] is -4.21; in [2], 0.175; in [3], -4.64; in experiment [4], -3.46; in [5], -4.11; in experiment [6], -1.11. Besides, the z-score in experiment [7] is 1.66 (inactive); in experiment [8], -1.1; in experiment [9], -1.91; in experiment [10], -6.15 (inactive); in experiment [11] it was -4.43; in experiment [12], 0.972 (inactive). In addition, the z-score in experiment [13] was -4.83 (inactive); in experiment [15] it was 0.0279 (inactive); in experiment [16], 0.924 (inactive); in experiment [17] it was -1.04 (inactive); in [18] it was -0.361 (inactive); in experiment [19], -5.09. Further, the results for the composite z-score in experiment [14] and in [20] were 0.153 (inactive) and 0.19, respectively.
`COc1ccc(C#Cc2ccc3c(c2)[C@]2(C(=O)N3)[C@H](C(=O)NC[C@H](O)c3ccccc3)[C@H]3C(=O)O[C@H](c4ccccc4)[C@H](c4ccccc4)N3[C@@H]2c2ccc(O)cc2)cc1`: the z-score in experiment [1] is 0.0902; in [2] it was -0.753; in [3], -0.0809; in experiment [4], -3.27; in [5], -4.13; in experiment [6], -1.93. The z-score in experiment [7] was -0.523 (inactive); in experiment [8], -1.11; in experiment [9], -1.57; in experiment [10] it was -0.226 (inactive); in experiment [11], -0.475; in experiment [12], -0.26 (inactive). The z-score in experiment [13] is -2.61 (inactive); in [15], 0.971 (inactive); in experiment [16] it was 2.29 (inactive); in [17] it was 0.0945 (inactive); in experiment [18], 0.51 (inactive); in experiment [19] it was -3.97. The composite z-score was 0.843 (inactive) in experiment [14] and 0.262 in experiment [20].
For the molecule `O=C1O[C@@H](c2ccccc2)[C@@H](c2ccccc2)N2[C@@H](c3ccccc3OCCO)[C@]3(C(=O)Nc4ccc(C#CC5=CCCCC5)cc43)[C@@H](C(=O)N3CCCCCCC3)[C@H]12`, the z-score in experiment [1] is -1.66; in experiment [2], 0.25; in experiment [3], 0.297; in experiment [4], -3.09; in experiment [5] it was -2.79; in experiment [6], 1.19. The z-score in experiment [7] was -1.85 (inactive); in [8], -0.715; in experiment [9], -1.75; in [10], -0.312 (inactive); in experiment [11], -0.868; in experiment [12] it was 0.98 (inactive). The z-score in [13] was -6.31 (inactive); in experiment [15], 1.63 (inactive); in [16] it was 1.19 (inactive); in [17] it was -0.994 (inactive); in [18] it was -0.576 (inactive); in experiment [19], -4.11. For the same molecule, the composite z-score is -0.35 (inactive) in experiment [14] and 1.56 in [20].
On to `C=CC1(C(=O)OC)CC=C(C(=O)OC)CC1` (stereo not given), for which the z-score is 0.211 in experiment [1]; 0.0237 in [2]; -0.287 in experiment [3]; 0.835 in [4]; -0.0765 in [5]; 1.27 in [6]. The z-score in experiment [7] is 0.562 (inactive); in experiment [8] it was -0.093; in experiment [9], -1.42; in [10] it was 0.45 (inactive); in experiment [11], 0.249; in experiment [12], 0.489 (inactive). The z-score in experiment [13] is 0.501 (inactive); in [15], 0.201 (inactive); in experiment [16] it was -0.834 (inactive); in experiment [17], -0.233 (inactive); in experiment [18], 1.19 (inactive); in experiment [19], 1.08. For the same molecule, the values for the composite z-score in experiment [14] and in [20] were -2.11 (inactive) and -0.248, respectively.
In the case of `COc1ccc([Si](C)(C)[C@@H]2[C@@H](CCO)O[C@]3(C(=O)N(Cc4ccc(N(C=O)c5ccccc5)cc4)c4ccccc43)[C@H]2C)cc1`, the z-score in experiment [1] is -0.844; in [2] it was -0.193; in experiment [3], -3.46; in [4], -1.94; in experiment [5] it was -3.9; in experiment [6], -0.164. Also, the z-score is 0.21 (inactive) in experiment [7]; -0.95 in [8]; -1.26 in experiment [9]; -2.71 (inactive) in experiment [10]; -1.59 in experiment [11]; 1.76 (inactive) in experiment [12]. The z-score in experiment [13] was -2.44 (inactive); in experiment [15] it was 1.46 (inactive); in experiment [16], 4.89 (inactive); in [17], 0.544 (inactive); in [18], -0.339 (inactive); in experiment [19], -2.25. Further, the composite z-score in experiment [14] is -0.493 (inactive); in [20], -0.184.
